USP1-UAF1 inh: USP1/UAF1 (human) deubiquitinase inhibition | Potency, µM (titrated, usually from 57.1 µM), for the others: top-dose activity change, negative = inhibition, actives largely listed as inhibitors | O94782 | 0.23% of 390,000 active | recombinant USP1/UAF1, Ub-Rhodamine cleavage fluorescence; note: potency is the fitted concentration of half-maximal effect; nearly all actives have a fitted effect of over 60% in size
Target sequence (O94782 whole entry, looked up): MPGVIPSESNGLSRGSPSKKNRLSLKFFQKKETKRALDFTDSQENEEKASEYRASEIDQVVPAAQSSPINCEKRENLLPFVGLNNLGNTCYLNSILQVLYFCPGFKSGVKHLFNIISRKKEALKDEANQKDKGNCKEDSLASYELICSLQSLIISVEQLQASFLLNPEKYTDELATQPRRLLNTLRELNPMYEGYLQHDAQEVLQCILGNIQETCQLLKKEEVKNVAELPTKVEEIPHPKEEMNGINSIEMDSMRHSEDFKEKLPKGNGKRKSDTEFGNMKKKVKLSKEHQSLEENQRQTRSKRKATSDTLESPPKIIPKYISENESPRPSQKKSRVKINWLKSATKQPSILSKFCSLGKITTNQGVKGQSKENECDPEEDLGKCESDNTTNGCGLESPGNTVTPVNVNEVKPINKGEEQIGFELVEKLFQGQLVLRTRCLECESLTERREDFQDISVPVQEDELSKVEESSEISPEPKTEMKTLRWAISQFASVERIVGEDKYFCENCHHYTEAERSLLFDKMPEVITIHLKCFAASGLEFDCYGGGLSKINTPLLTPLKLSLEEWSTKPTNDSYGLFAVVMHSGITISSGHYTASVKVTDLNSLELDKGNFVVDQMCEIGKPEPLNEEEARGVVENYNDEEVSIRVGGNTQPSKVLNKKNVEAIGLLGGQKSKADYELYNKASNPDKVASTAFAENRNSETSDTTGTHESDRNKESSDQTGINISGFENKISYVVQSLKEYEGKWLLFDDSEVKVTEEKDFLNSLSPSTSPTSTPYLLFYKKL
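1 nM enzyme complex + cpd, 15 min RT; start with Ub-Rho 150nM final; kinetic fluorescence ex 480/em 540, 6 reads q60 s. Buffer 50mM HEPES pH 7.8, 0.5mM EDTA, 0.1 mg/ml BSA, 1mM TCEP, 0.01% Tween-20.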
Coupling enz: inhibits coupling enzyme system, counter-screen for aldolase hits. 0.67% of 290,000 active. activity change, negative = inhibition, % at 58.2 µM, hits read low. coupling enzyme system counterscreen, AmpLite Red fluorescence; in the data active = activity change below about -30%
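Counterscreen lacking aldolase: glyceraldehyde-3-phosphate coupling-enzyme reagent preincubated 10 min at RT with compound (at 57.5 uM final), then substrate/coupling system with AmpLite Red added; fluorescence read at 525/598 nm after 20 min RT.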
Tau ThT inhib: blocks human tau fibril formation measured by thioflavin T; recombinant tau K18 P301L, heparin-induced fibrillization, ThT fluorescence; P10636; Potency, µM (series often up to 57.4 µM), inactives show top-dose activity, negative = inhibition, most hits filed as inhibitors; 2.1% of 270,000 active; note: potency is the fitted concentration of half-maximal effect; nearly all actives have a fitted effect of over 55% in size
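Aggregation was driven by heparin (20 uM final) acting on recombinant tau […] bearing P301L in 100 mM sodium acetate pH 7; fibrils were detected with Thioflavin T.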
Tau fibril FP: blocks human tau fibril formation measured by polarization; P10636; K18 P301L tau heparin fibrillization, Alexa594 FP, 6 h; Potency, µM (highest dose often 57.7 µM), inactives show top-dose activity, negative = inhibition, actives largely listed as inhibitors; 0.39% of 280,000 active; AID 1468; note: potency is the fitted concentration of half-maximal effect; nearly all actives have a fitted effect of over 55% in size
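Quantitative HTS format: compounds meet 15 uM recombinant K18 P301L tau and Alexa 594-tau tracer in 100 mM sodium acetate pH 7; 20 uM heparin triggers fibrillization at 37 C over 6 hr; FP gives the signal.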
Tau fluor cs: counter-screen for tau fibril formation inhibitors. Potency, µM (titrated, usually from 57.7 µM), inactives show top-dose activity change, negative = decrease. 0.93% of 280,000 active. tau K18 P301L (four-repeat tau fragment) Alexa594 fluorescence, heparin fibrillization; note: potency is the fitted concentration of half-maximal effect; nearly all actives have a fitted effect of over 55% in size
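Human K18 P301L tau (15 uM unlabeled plus 0.24 uM Alexa 594-labeled, final) in 100 mM sodium acetate pH 7 was mixed with compound and 20 uM heparin and incubated 6 hr at 37 C.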
The depositor's hits bear a star; ? = inconclusive; / = not tested or not shown; [ ] = remark or other dose. Rows were chosen to be rich in hits. Some 2.3% of all compounds tested hit in one or more screens of this group. Unless noted, calls come from the whole dose curve; as a rule, active = well fitted curve in the direction sought with a large enough effect; inconclusive = small, poorly fitted or top-dose-only effect, or another doubt; inactive = no such curve, though single readings can be large; an effect the other way counts as inactive or inconclusive. % is set by controls: 0 for no effect and ±100 for the full control effect.

SMILES	USP1-UAF1 inh	Coupling enz	Tau ThT inhib	Tau fibril FP	Tau fluor cs
CCC(C(=O)OCC(=O)Nc1ccc(F)cc1)c1ccccc1 (configuration not stated)	-22.2%	/	/	/	/
CNc1ccc(/C=C/C(=O)c2ccc(C)cc2)cc1[N+](=O)[O-]	-16.2%	0.4	3.16µM*	2.3%	-22.5%
Cc1ccc2nc(Cl)c3cc(C(=O)N4CCCC(C)C4)sc3c2c1 (configuration not stated)	7.7%	/	-13.0%	3.1%	-11.5%
CC(C)C(=O)Nc1nc2cc3c(cc2s1)OCO3	-12.9%	-3.4	-13.7%	-0.3%	-3.0%
COC(=O)C1=CN(c2ccc(OC)cc2)C=C(C(=O)OC)C1c1ccc(C)c([N+](=O)[O-])c1	-13.2%	-1.5	-0.2%	-7.7%	-18.1%
CCC(=O)Oc1c(Sc2ccc(Cl)cc2)c(C)nn1-c1ccccc1	-26.4%	/	22.4µM*	?	-29.6%
COC(=O)c1cccc(NC(=O)CCCN2C(=O)NC3(CCCC3)C2=O)c1	-15.1%	/	/	/	/
COC(=O)C1(CCSC)NC(c2ccccc2F)C2C(=O)N(c3ccc4c(c3)OCCO4)C(=O)C21 (configuration not stated)	2.4%	0.7	5.1%	-1.4%	0.7%
Cc1ccc(N=Cc2c(O)ccc3ccccc23)cc1F	3.3%	-46.9*	?	?	-29.1%
C=CSc1sc(Cl)c(N2CCOCC2)c1[N+](=O)[O-]	0.0%	2.9	14.1µM*	-6.2%	?
C[C@H]1Cc2c(COc3ccccc3)nc3c(c2CO1)CN(C(=O)Cc1cccs1)CC3	/	-0.5	-5.7%[11.5 µM]	-4.8%[11.6 µM]	-10.6%[11.6 µM]
O=C(Nc1ccccc1Cl)c1ccccc1CC(O)(c1ccccc1)c1ccccc1	-18.0%	/	/	/	/
CNc1cc2c(Nc3cccc(Br)c3)ncnc2cn1	/	-49.8*	/	/	/
O=C(Nc1ccncc1)Nc1cccc(Cl)c1	-11.7%	1.3	/	/	/
CCc1cc(-c2n[nH]c(C)c2-c2nc3ccccc3n2C)c(O)cc1O	-22.4%	-20.4	-4.0%	9.4%	-25.2%
CCc1ccc(S(=O)(=O)Nc2ccc(O)c3ccccc23)cc1	-11.9%	-8.9	/	/	/
O=C(c1ccc(Cl)cc1)N1CCCCC1CCN1CCOCC1 (configuration not stated)	-21.3%	/	3.4%	-1.1%	6.8%
COc1ccc(OC)c(C2C(C(=O)O)c3ccccc3C(=O)N2C)c1 (configuration not stated)	-9.9%	0.8	-3.5%	?	?
Cc1ccc(-c2nc(C=Nc3ccc(O)cc3)c(O)o2)cc1	-1.6%	-0.7	?	-3.9%	?
CC1=NN(c2ccccc2)C(=O)/C1=C/c1cccc(C)c1	-24.4%	2.9	/	/	/
COc1ccc(Cl)cc1Nc1nc(-c2sc(NC(=O)CC(C)C)nc2C)cs1	-31.6%	-10.1	?	8.7%	?
Cc1ccc(NC(=S)NC(=O)c2ccc(-c3ccc(Cl)cc3)o2)c(O)c1	-14.8%	4.8	11.0%	9.3%	5.2%
Cc1ccc(S(=O)(=O)NC(C)(C)CSc2nnc(Nc3ccccc3)s2)cc1	-17.7%	-0.2	-16.7%	3.8%	17.8µM*[quencher]
CCOC(=O)c1c(C)[nH]c(N=Nc2ccccc2)c1C	-14.6%	-1.4	7.94µM*	?	?
CC(=O)c1cccc2c(O)c(C3=Nc4ccccc4C3=O)[nH]c12	?	-48.2*	3.55µM*	?	?
SMILES	USP1-UAF1 inh	Coupling enz	Tau ThT inhib	Tau fibril FP	Tau fluor cs
CC1CC(C)CN(C(=O)c2ccc(S(=O)(=O)N3CC(C)CC(C)C3)cc2)C1 (configuration not stated)	-6.2%	-0.3	/	/	/
CCOc1ccc(NC(=O)Cn2c(=O)n(Cc3ccc(C(=O)NCc4ccc5c(c4)OCO5)cc3)c(=O)c3ccccc32)cc1	-26.6%	/	-3.4%	28.2µM*	-20.8%
Nc1nc(Nc2cccc(Cl)c2)sc1C(=O)c1ccc(F)cc1	-3.8%	/	?	?	8.91µM*[quencher]
CC1(C)Cc2c(c(N3CCOCC3)nc3snc(N)c23)CO1	-5.0%	-2.5	12.6µM*	?	-11.9%
Cc1ccc(CNC(=O)C2CCN(Cc3nc(-c4cccc(Br)c4)oc3C)CC2)cc1	-26.4%	/	-2.4%	-4.8%	-8.1%
CN(C(=O)CSc1nnc(-c2ccc([N+](=O)[O-])cc2)o1)c1ccccc1	-3.0%	/	-6.4%	-4.3%	-13.6%
Cc1ccc(NC(=O)c2ccccc2OCC(=O)Nc2ccccc2F)cc1S(=O)(=O)N(C)C	-8.7%	/	/	/	/
O=C1C=C(N2CCN(C3=CC(=O)CCC3)CC2)CCC1	-3.5%	-1.1	25.1µM*	?	-26.4%
O=C1CCCCCCC1Sc1ccccc1[N+](=O)[O-] (configuration not stated)	-12.3%	-0.3	31.6µM*	?	-23.2%
Cc1ccc2c(c1)c1cccc3c1n2CCN3CCC(N)=O	-15.8%	-0.3	11.2µM*	?	?
CN(C)C=Nc1ccccc1C1C=NNC1=O (configuration not stated)	/	-2.4	11.2µM*	-6.6%	-28.6%
Cc1cccnc1Nc1nc(-c2ccc(O)c(O)c2)cs1	?	-19.7	7.94µM*	-1.8%	12.6µM*[quencher]
COC(=O)c1c(C)sc(-c2c(-c3cccc(Cl)c3)[nH]c3c2c(=O)[nH]c(=O)n3C)c1O	?	/	?	11.2%	?
CN(C)c1ccc(NC(=O)Nc2cccc(Cl)c2)cc1	-9.4%	-9.7	12.6µM*	9.7%	14.1µM*[quencher]
COc1cc(C(c2c(C)[nH][nH]c2=O)c2c(C)[nH][nH]c2=O)ccc1OCc1ccc([N+](=O)[O-])cc1	-22.7%	-35.2*	10µM*	-7.3%	?
Nc1ccc(C(=O)O)c(O)c1	-19.9%	-6.2	?	-4.4%	?
CC(C)(C)OC(=O)N1CCC(c2c(C(=O)Nc3ccc4c(c3)OCCO4)cnn2-c2ccc(Cl)cc2)CC1	?	/	-0.4%	3.3%	-29.8%
Cc1ccc(S(=O)(=O)c2c(C)nn(-c3ccccc3)c2OC(=O)c2ccccc2F)cc1	-24.7%	/	-11.5%	-0.9%	-11.6%
O=c1cc(-c2ccccc2Cl)oc2ccc([N+](=O)[O-])c(O)c12	-5.6%	4.0	11.2µM*	-2.6%[81.3 µM]	-17.9%[81.3 µM]
Cc1ccc(/C=C/C(=O)c2ccc(O)cc2)cc1	-9.2%	0.7	?	-2.2%	-21.5%
O/N=C(/CCc1ccccc1)c1ccc2c(c1)OCCO2	0.8%	1.0	-14.6%	-8.8%	-25.6%
C[C@@H]1OC2C3=C(C(=O)[C@H]4O[C@@H]4[C@H]3O)[C@@H]1[C@H]1[C@H](C)OC=C3[C@H](O)[C@H]4O[C@H]4/C(=N\OCc4ccccc4)[C@@]321	/	1.2	-14.5%[11.5 µM]	-13.8%[11.6 µM]	-6.8%[11.6 µM]
Cc1c(C(=O)N2CCCCCC2)c(S(=O)(=O)NCc2ccccc2)c(C)n1C	-12.6%	/	-1.8%	3.0%	0.4%
CCOC(=O)CSC1=C(C#N)C(c2ccc(F)cc2)C(C(C)=O)=C(C)N1 (configuration not stated)	-16.5%	-39.3*	?	-7.3%	-20.2%
COC(=O)c1c(-c2cccs2)csc1NC(=O)c1ccc(Br)cc1	-19.9%	/	15.8µM*	?	-23.8%
CCCCn1cc(S(=O)(=O)c2ccc(C)cc2)c(=O)c2cc(F)c(N3CCCCC3)cc21	-9.1%	/	1.4%	2.4%	3.4%
CCOC(=O)c1c(C)[nH]c(N=Nc2ccccc2Cl)c1C	-12.3%	-3.4	5.01µM*	1.8%	?
CCc1ccc2[nH]c(=O)c(C3C(C#N)=C(N)Oc4c3ccc3cccnc43)cc2c1 (configuration not stated)	-8.3%	-1.3	?	-5.3%	?
O=C(NNC(=O)c1cc2cc(Br)ccc2oc1=O)c1ccc(O)cc1O	?	2.5	8.91µM*	2.5%	?
Nc1ccccc1S(=O)(=O)Nc1cccc2cccnc12	/	-47.9*	/	/	/

Compound activity from PubChem BioAssay.
